In PubChem BioAssay (NCATS):
Results filed as inconclusive are left out. Where a call stands in place of a potency, no number is given. Activity calls are given as the source filed them. Calls follow the shape of the dose curve; as a rule, active = well fitted cell-killing curve with a large enough effect; inconclusive = small, poorly fitted or top-dose-only effect, or effect the other way; inactive = no such curve, though single readings can be large or run the other way.

Assay: qHTS assay to identify small molecule inhibitors of chordoma cells - UCH-1 (AID 1259355); also: nearly all actives have a fitted effect of over 55% in size
Conditions: UCH-1 chordoma viability, CellTiter-Glo, 48 h, combination, with auranofin plus four topoisomerase inhibitors; series mostly up to 46.1 µM
Procedure, shortened: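 Seed 800 cells per well; incubate overnight at 37 C, 5% CO2. Add test compounds (15 concentrations), then the auranofin–topoisomerase-agent combination. Incubate 48hr, add CellTiter-Glo, wait 30min, read luminescence.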
Potency is read from the fitted curve at half-maximal effect.

Compound	Potency
CN(C)CCOC(=O)C(c1ccccc1)C1(O)CCCC1 (stereo not given)	inactive
O=C(O)C1(C(=O)O)CCC1.[NH2-].[NH2-].[Pt+2]	inactive
CC(CNC1CCCCC1)OC(=O)c1ccccc1 (stereo not given)	inactive
O=C1C(=O)c2ccccc2C(O)=C1C1CCC(c2ccc(Cl)cc2)CC1 (stereo not given)	inactive
CN1CCN(C2=Nc3cc(F)ccc3Cc3ccccc32)CC1	inactive
CCOC(=O)Nc1ccc2c(c1)N(C(=O)CCN1CCOCC1)c1ccccc1S2	inactive
CC(C)[C@@H]1CC[C@@H](C)CC1=O	inactive
CN=C(N)NCCC[C@H](N)C(=O)O	inactive
NS(=O)(=O)Cc1noc2ccccc12	inactive
CCCCCCCCCCCCOCCOCCOCCOCCOCCOCCOCCOCCOCCO	inactive
OC[C@H]1O[C@@H](Oc2ccc(O)cc2)[C@H](O)[C@@H](O)[C@@H]1O	inactive
CC(C)=CCOc1ccc(/C=C/C(=O)c2ccc(OCC=C(C)C)cc2OCC(=O)O)cc1	inactive
CCCCN=C(N)N=C(N)N	inactive
CCCN(CCC)S(=O)(=O)c1ccc(C(=O)O)cc1	inactive
CCO[C@@H]1O[C@H](C(COCc2ccccc2)OCc2ccccc2)[C@H](OCc2ccccc2)[C@H]1O (stereo not given in full)	inactive
C[N+]1(C)CCC(=C(c2ccccc2)c2ccccc2)CC1	inactive
CC(=O)NC(=O)c1ccccc1O	inactive
CCOc1ccccc1OCCN[C@H](C)Cc1ccc(OC)c(S(N)(=O)=O)c1	inactive
CCN1/C(=C/C=C/c2sc3ccccc3[n+]2CC)Sc2ccccc21	7.94 µM (active)
Cc1cccc(C)c1NC(=O)c1ccccc1C(=O)O	inactive
